In the supplement of paper PMC10646978:
± gives the standard deviation.

Legend:
Conditions in all cases: modulator concentration 10 µM
[1] = system: RAW-Dual (murine macrophage reporter line); assay: NF-kB reporter (SEAP) activity fold change vs agonist alone; higher = enhanced NF-kB activity
Method in brief: (§1)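 In 384-well plates holding 50 000 RAW-Dual murine macrophage reporter cells per well, compound at 10 μM final was pre-incubated for 1 hour at 37 °C, after which a PRR agonist was added overnight. Supernatant SEAP read with QUANTI-Blue at 620 nm absorbance reported NF-κB, and Lucia luciferase read with QUANTI-Luc luminescence reported IRF. Fold change values come from dividing each reporter signal by the mean of agonist-only control wells on the same plate, averaged over replicate plates with propagated errors.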

[2] = system: RAW-Dual (murine macrophage reporter line); assay: IRF reporter (Lucia luciferase) activity fold change vs agonist alone; higher = enhanced IRF activity
Method in brief: as §1

[3] = system: RAW-Dual (murine macrophage reporter line); assay: viability score (confluency relative to resting cells, overnight) (fraction); higher = more viable, active = viable (0.7 or more)
Method in brief: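 Compound was added at a final 10 μM to RAW-Dual macrophages in 384-well plates and left overnight. Confluency was imaged with IncuCyte, and two masks were generated in IncuCyte software over all imaged wells. Each viability score is confluency relative to resting cells, and a compound met the cutoff only when both masks were above 70% of resting cells.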

[4] = agonist: CpG ODN 1826 0.5 ug/mL

COc1ccc(-c2nc3c4cnn(-c5ccc(C)cc5C)c4ncn3n2)c(O)c1
NF-kB reporter [1, 4]: 1.03 ± 0.058 | NF-kB reporter ([1]; agonist: LPS 0.1 ug/mL): 1.1 ± 0.086 | NF-kB reporter ([1]; agonist: MPLA […]): 0.991 ± 0.11 | IRF reporter ([2]; agonist: 3'3'-cGAMP 10 ug/mL): 1.05 ± 0.059 | IRF reporter ([2]; agonist: LPS 0.1 ug/mL): 1.25 ± 0.14 | IRF reporter ([2]; agonist: MPLA […]): 1.09 ± 0.27 | viability score [3]: 1 (active)

Cc1cc(C)n(-c2ccc(=O)n(CCNS(=O)(=O)c3ccccc3F)n2)n1
NF-kB reporter [1, 4]: 1.08 ± 0.09 | NF-kB reporter ([1]; agonist: LPS 0.1 ug/mL): 1.08 ± 0.086 | NF-kB reporter ([1]; agonist: MPLA […]): 0.937 ± 0.049 | IRF reporter ([2]; agonist: 3'3'-cGAMP 10 ug/mL): 1.01 ± 0.059 | IRF reporter ([2]; agonist: LPS 0.1 ug/mL): 1.2 ± 0.081 | IRF reporter ([2]; agonist: MPLA […]): 1.13 ± 0.11 | viability score [3]: 1 (active)

CCOc1ccc(N2CCN(CC(=O)O)C2=O)cc1
NF-kB reporter [1, 4]: 1.15 ± 0.32 | NF-kB reporter ([1]; agonist: LPS 0.1 ug/mL): 1.06 ± 0.11 | NF-kB reporter ([1]; agonist: MPLA […]): 1.02 ± 0.1 | IRF reporter ([2]; agonist: 3'3'-cGAMP 10 ug/mL): 0.917 ± 0.063 | IRF reporter ([2]; agonist: LPS 0.1 ug/mL): 0.968 ± 0.12 | IRF reporter ([2]; agonist: MPLA […]): 1.15 ± 0.21 | viability score [3]: 0.997 (active)

CC(=O)O.CCN(CC)CC#CC1(O)CCCCC1
NF-kB reporter [1, 4]: 0.854 ± 0.083 | NF-kB reporter ([1]; agonist: LPS 0.1 ug/mL): 0.981 ± 0.058 | NF-kB reporter ([1]; agonist: MPLA […]): 0.914 ± 0.059 | IRF reporter ([2]; agonist: 3'3'-cGAMP 10 ug/mL): 0.902 ± 0.078 | IRF reporter ([2]; agonist: LPS 0.1 ug/mL): 1.21 ± 0.14 | IRF reporter ([2]; agonist: MPLA […]): 1.06 ± 0.07 | viability score [3]: 1.01 (active)

CCS(=O)(=O)N1CCN(c2ccc(Nc3ncc(C(N)=O)c(NC4CC4)n3)cc2)CC1.Cl
NF-kB reporter [1, 4]: 1.08 ± 0.046 | NF-kB reporter ([1]; agonist: LPS 0.1 ug/mL): 0.355 ± 0.033 | NF-kB reporter ([1]; agonist: MPLA […]): 0.622 ± 0.042 | IRF reporter ([2]; agonist: 3'3'-cGAMP 10 ug/mL): 0.0973 ± 0.0051 | IRF reporter ([2]; agonist: LPS 0.1 ug/mL): 0.301 ± 0.072 | IRF reporter ([2]; agonist: MPLA […]): 0.324 ± 0.081 | viability score [3]: 0.899 (active)

CCc1cccc(C)c1NC(=O)C(C)(C)CC
NF-kB reporter [1, 4]: 0.948 ± 0.18 | NF-kB reporter ([1]; agonist: LPS 0.1 ug/mL): 0.846 ± 0.12 | NF-kB reporter ([1]; agonist: MPLA […]): 0.911 ± 0.09 | IRF reporter ([2]; agonist: 3'3'-cGAMP 10 ug/mL): 1.03 ± 0.041 | IRF reporter ([2]; agonist: LPS 0.1 ug/mL): 0.988 ± 0.097 | IRF reporter ([2]; agonist: MPLA […]): 0.975 ± 0.1 | viability score [3]: 0.995 (active)

COc1ccc2[nH]c(S(=O)Cc3ncc(C)c(OC)c3C)nc2c1 (stereo unspecified)
NF-kB reporter [1, 4]: 1.22 ± 0.23 | NF-kB reporter ([1]; agonist: LPS 0.1 ug/mL): 1.01 ± 0.26 | NF-kB reporter ([1]; agonist: MPLA […]): 0.909 ± 0.065 | IRF reporter ([2]; agonist: 3'3'-cGAMP 10 ug/mL): 0.83 ± 0.028 | IRF reporter ([2]; agonist: LPS 0.1 ug/mL): 1.11 ± 0.27 | IRF reporter ([2]; agonist: MPLA […]): 0.934 ± 0.074 | viability score [3]: 0.99 (active)

COc1ccc(S(=O)(=O)N2CCC(c3ccccc3)S(=O)(=O)CC2)cc1Cl (stereo unspecified)
NF-kB reporter [1, 4]: 0.831 ± 0.2 | NF-kB reporter ([1]; agonist: LPS 0.1 ug/mL): 1.08 ± 0.082 | NF-kB reporter ([1]; agonist: MPLA […]): 0.978 ± 0.065 | IRF reporter ([2]; agonist: 3'3'-cGAMP 10 ug/mL): 0.708 ± 0.024 | IRF reporter ([2]; agonist: LPS 0.1 ug/mL): 1 ± 0.15 | IRF reporter ([2]; agonist: MPLA […]): 1.21 ± 0.32 | viability score [3]: 0.999 (active)

COc1ccc(NC(=O)CN2C(=O)c3cccc4cccc(c34)C2=O)cc1
NF-kB reporter [1, 4]: 0.966 ± 0.059 | NF-kB reporter ([1]; agonist: LPS 0.1 ug/mL): 0.998 ± 0.087 | NF-kB reporter ([1]; agonist: MPLA […]): 0.938 ± 0.063 | IRF reporter ([2]; agonist: 3'3'-cGAMP 10 ug/mL): 0.939 ± 0.033 | IRF reporter ([2]; agonist: LPS 0.1 ug/mL): 1.2 ± 0.11 | IRF reporter ([2]; agonist: MPLA […]): 1.1 ± 0.12 | viability score [3]: 1 (active)

CC(C)(C)C1CCc2c(sc(NC(=O)c3ccc(Cl)cc3)c2C(N)=O)C1 (stereo unspecified)
NF-kB reporter [1, 4]: 1.02 ± 0.086 | NF-kB reporter ([1]; agonist: LPS 0.1 ug/mL): 1.05 ± 0.093 | NF-kB reporter ([1]; agonist: MPLA […]): 0.91 ± 0.081 | IRF reporter ([2]; agonist: 3'3'-cGAMP 10 ug/mL): 0.961 ± 0.043 | IRF reporter ([2]; agonist: LPS 0.1 ug/mL): 1.55 ± 0.23 | IRF reporter ([2]; agonist: MPLA […]): 1.16 ± 0.089 | viability score [3]: 1.01 (active)

COc1cccc(CC(=O)N2CCC(Oc3ccc4ccccc4n3)C2)c1 (stereo unspecified)
NF-kB reporter [1, 4]: 0.762 ± 0.04 | NF-kB reporter ([1]; agonist: LPS 0.1 ug/mL): 1.18 ± 0.14 | NF-kB reporter ([1]; agonist: MPLA […]): 1 ± 0.077 | IRF reporter ([2]; agonist: 3'3'-cGAMP 10 ug/mL): 0.938 ± 0.056 | IRF reporter ([2]; agonist: LPS 0.1 ug/mL): 1.18 ± 0.14 | IRF reporter ([2]; agonist: MPLA […]): 1.24 ± 0.25 | viability score [3]: 1 (active)

COc1ccccc1-c1noc(C2CN(S(=O)(=O)N(C)C)C2)n1
NF-kB reporter [1, 4]: 0.972 ± 0.051 | NF-kB reporter ([1]; agonist: LPS 0.1 ug/mL): 0.982 ± 0.083 | NF-kB reporter ([1]; agonist: MPLA […]): 1.29 ± 0.09 | IRF reporter ([2]; agonist: 3'3'-cGAMP 10 ug/mL): 1.02 ± 0.047 | IRF reporter ([2]; agonist: LPS 0.1 ug/mL): 1.27 ± 0.26 | IRF reporter ([2]; agonist: MPLA […]): 1.54 ± 0.51 | viability score [3]: 0.993 (active)

CNCCC=C1c2ccccc2CCc2ccccc21.Cl
NF-kB reporter [1, 4]: 0.45 ± 0.07 | NF-kB reporter ([1]; agonist: LPS 0.1 ug/mL): 1.14 ± 0.21 | NF-kB reporter ([1]; agonist: MPLA […]): 1.8 ± 0.13 | IRF reporter ([2]; agonist: 3'3'-cGAMP 10 ug/mL): 0.41 ± 0.014 | IRF reporter ([2]; agonist: LPS 0.1 ug/mL): 1.11 ± 0.24 | IRF reporter ([2]; agonist: MPLA […]): 1.99 ± 0.4 | viability score [3]: 0.293 (inactive)
